The subject of experiment [1] is XIP peptide (Xip251-270) binding. Put plainly: XIP fragment 251-270 binding compounds – biochemical, small-molecule microarray, fluorescence 635/667 nm, 0.1 µg/mL protein, primary screen (AID 1182). Conditions: fluorescent protein binding, 635 nm, higher = more signal, called active from +8 up or from −8 down.
Another experiment has as its system XIP peptide (Xip251-270). Description: compounds binding XIP fragment 251-270 – biochemical, small-molecule microarray, fluorescence 635/667 nm, 0.5 µg/mL protein, primary screen (AID 1183). The settings on record: fluorescence 635 nm, higher = more signal.
Experiment [2] in a line: blood-stage malaria parasite viability loss – strain 3D7, DAPI fluorescence, 100 nL, primary screen (AID 1184).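 Further: parasites grown inside human red blood cells in medium with human serum.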 The settings on record: P. falciparum 3D7 growth, 3 d, higher = more signal.
Experiment [3] deals with Homeobox protein Hox-A13 (Mus musculus) (UniProt Q62424). Description: disruptors of Hoxa13 oligonucleotide interaction – biochemical, fluorescence polarization, labeled oligonucleotide, primary screen (AID 1185). The settings on record: Hoxa13:DNA binding, 15 min, higher = more signal, called active from +8 up or from −8 down. On the technique in general: In fluorescence polarisation assays a small probe gives low polarisation when free and higher when bound to something large.
Homeobox protein Hox-A13 (Mus musculus), sequence (Q62424 whole entry, looked up): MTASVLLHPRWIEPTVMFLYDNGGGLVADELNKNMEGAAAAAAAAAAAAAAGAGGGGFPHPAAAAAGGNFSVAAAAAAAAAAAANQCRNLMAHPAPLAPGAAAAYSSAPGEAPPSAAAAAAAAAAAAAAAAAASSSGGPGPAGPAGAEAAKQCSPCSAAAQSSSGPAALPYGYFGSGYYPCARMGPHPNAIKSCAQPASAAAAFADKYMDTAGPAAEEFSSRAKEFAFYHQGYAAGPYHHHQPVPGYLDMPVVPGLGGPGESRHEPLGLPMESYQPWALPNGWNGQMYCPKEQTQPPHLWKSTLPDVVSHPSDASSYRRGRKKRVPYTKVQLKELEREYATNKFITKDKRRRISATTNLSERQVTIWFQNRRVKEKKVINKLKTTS

A short description of experiment [4]: blockers of DNA damage checkpoint Chk1 activation – imaging, HeLa, hydroxyurea, phospho-Chk1 antibody, percent positive cells, primary screen (AID 1186). Conditions: hydroxyurea-induced phospho-Chk1 immunofluorescence imaging, higher = more signal.
The nature of experiment [5]: blockers of DNA damage checkpoint Chk1 activation – imaging, HeLa, hydroxyurea, phospho-Chk1 nuclear intensity, primary screen (AID 1187). Conditions: hydroxyurea-induced phospho-Chk1 immunofluorescence imaging, higher = more signal.

SMILES strings stand for the structures. Calls of active or inactive are those of the source. Unless noted, how the calls were made is not given here.

Take `O=C(NCc1ccccc1)[C@@H]1c2ccccc2C(=O)N(C2CCCCC2)[C@H]1c1ccc(CO)cc1`: the composite z-score in experiment [1] is 0.81 (inactive); in the experiment on XIP peptide (Xip251-270) it was 0.732. For the same compound, the z-score in experiment [2] was -0.667; in experiment [3] it was -2.81 (inactive); in experiment [4] it was -0.13 (inactive); in experiment [5], -0.296 (inactive).

Consider `CS(=O)(=O)CCOC(=O)C1=CC(c2ccc(CO)cc2)=CC(c2cccs2)N(Cc2cccc(OC(F)(F)F)c2)C=C1C(=O)OCCS(C)(=O)=O` (stereo not given), for which the composite z-score in experiment [1] is 0.276 (inactive); in the experiment on XIP peptide (Xip251-270), 0.514. Moreover, the z-score in experiment [2] is -2.5; in experiment [3], -4.18 (inactive); in experiment [4] it was 0.552 (inactive); in experiment [5], 0.377 (inactive).

Regarding `C=CC[C@]1(C(=O)NCCN2CCOCC2)N=C(c2ccc(OCCCO)cc2)O[C@H]1c1ccccc1N=[N+]=[N-]`, the composite z-score in experiment [1] was 3.25 (inactive); with XIP peptide (Xip251-270), 0.819. For the same compound, the z-score in experiment [2] was -2.27; in experiment [3] it was -3.35 (inactive); in experiment [4] it was -0.56 (inactive); in experiment [5] it was -0.265 (inactive).

Take `CN1C(=O)C2C=CC(C(O)c3ccccc3)N(NC(=O)OC(C)(C)C)C2C1=O` (stereo not given): the composite z-score was 0.4 (inactive) in experiment [1] and 0.886 in the experiment with XIP peptide (Xip251-270). Also, the z-score in experiment [2] is -0.305; in experiment [3], -0.867 (inactive); in experiment [4], 0.253 (inactive); in experiment [5], -0.0164 (inactive).

Take `CC(=O)NCCCC[C@@H]1NC(=O)[C@@H]2C[C@H](C(=O)NCc3ccc(F)cc3)[C@H](c3ccc(O)cc3)N2C1=O`: the composite z-score in experiment [1] was 1.64 (inactive); in the experiment on XIP peptide (Xip251-270), 1.01. Besides, the z-score in experiment [2] was -0.448; in experiment [3] it was -1.2 (inactive); in experiment [4] it was 0.0701 (inactive); in experiment [5] it was 0.0917 (inactive).

For the compound `CCCCC(=O)N(Cc1ccccc1F)[C@@H]1CC(C(=O)NCCO)=C[C@H](Oc2c(I)cc(CO)cc2OC)[C@H]1O`, the values for the composite z-score (in experiment [1]; in the experiment on XIP peptide (Xip251-270)) were 0.466 (inactive) and 0.704, respectively. Also, the z-score is -1.66 in experiment [2], -7.53 (inactive) in experiment [3], 0.148 (inactive) in experiment [4] and 0.545 (inactive) in experiment [5].

On to `COC(=O)c1c(CC[C@@H](CO)NC(=O)Nc2ncn[nH]2)oc(C(=O)Cc2ccccc2)c1C(=O)OC`, for which the composite z-score in experiment [1] was 0.782 (inactive); with XIP peptide (Xip251-270), 0.883. The z-score was 0.654 in experiment [2], -2.98 (inactive) in experiment [3], 0.498 (inactive) in experiment [4] and -0.15 (inactive) in experiment [5].

As for `C/C=C/[C@H](CCn1cc([C@H](O)c2ccccc2)nn1)[Si](C)(C)c1ccc(OC)cc1`, the figures for the composite z-score (in experiment [1]; in the experiment on XIP peptide (Xip251-270)) were -0.0661 (inactive) and 0.634, respectively. For the same compound, the z-score in experiment [2] is 1.03; in experiment [3], -5.59 (inactive); in experiment [4] it was -0.131 (inactive); in experiment [5] it was -0.28 (inactive).

Regarding `COC(=O)c1c2oc(c1C(=O)OC)C(=O)N[C@H](Cc1ccccc1)Cn1nncc1C1(CCCCC1)NC(=O)N[C@H](CO)CC2`, the composite z-score in experiment [1] was 0.152 (inactive); with XIP peptide (Xip251-270), -0.0356. Also, the z-score was 1.06 in experiment [2], -2.22 (inactive) in experiment [3], -0.971 (inactive) in experiment [4] and -0.939 (inactive) in experiment [5].

In the case of `C=CCOC(=O)[C@H]1[C@@H]2C(=O)O[C@@H](c3ccccc3)[C@@H](c3ccccc3)N2[C@@H](c2ccc(OCCOC(=O)[C@H]3C[C@H]4C(=O)N[C@@H](CCCC[N+](C)(C)C)C(=O)N4[C@H]3c3ccc(O)cc3)cc2)[C@]12C(=O)Nc1ccccc12`, the composite z-score in experiment [1] is -0.436 (inactive); in the experiment on XIP peptide (Xip251-270), 0.487. The z-score was 1.04 in experiment [2], 6.97 (inactive) in experiment [3], -0.179 (inactive) in experiment [4] and -0.219 (inactive) in experiment [5].

As for `COC(=O)[C@@]1(Cc2ccc(F)cc2)[C@H]2c3cc(C(=O)N(C)C)n(Cc4ccccn4)c3C[C@H]2CN1C(=O)c1ccccc1`, the composite z-score is -0.0593 (inactive) in experiment [1] and 0.352 in the experiment on XIP peptide (Xip251-270). Also, the z-score in experiment [2] is -0.393; in experiment [3], -5.64 (inactive); in experiment [4], 0.412 (inactive); in experiment [5], 0.427 (inactive).

Regarding `C=C[C@@H](C)[C@@H](OC(=O)Nc1ccc(OC)cc1)c1ccc(O)c2ccccc12`, the composite z-score in experiment [1] was 1.36 (inactive); with XIP peptide (Xip251-270) it was -0.0477. In addition, the z-score was -1.65 in experiment [2], -3.38 (inactive) in experiment [3], 0.453 (inactive) in experiment [4] and 0.196 (inactive) in experiment [5].

For the compound `C=CC[C@@]1(C(=O)NCCN2CCOCC2)N=C(c2ccc(OCCCO)cc2)O[C@@H]1c1ccccc1CN=[N+]=[N-]`, the composite z-score is 1.21 (inactive) in experiment [1] and 0.818 in the experiment with XIP peptide (Xip251-270). Moreover, the z-score in experiment [2] is -2.13; in experiment [3] it was -1.05 (inactive); in experiment [4], -0.336 (inactive); in experiment [5], -0.254 (inactive).

As for `O=C(CS)NCCCCCNC(=O)[C@H]1C[C@H]2C(=O)N[C@@H](Cc3ccccc3)C(=O)N2[C@H]1c1cccc(OCCO)c1`, the composite z-score in experiment [1] was 0.296 (inactive); in the experiment on XIP peptide (Xip251-270) it was 0.812. Besides, the z-score was 0.0332 in experiment [2], -2.76 (inactive) in experiment [3], 0.0034 (inactive) in experiment [4] and 0.483 (inactive) in experiment [5].

For `[N-]=[N+]=NCc1ccccc1C[C@]1(C(=O)NCC(O)CO)COC(c2ccc(OCCCO)cc2)=N1` (stereo not given in full), the results for the composite z-score (in experiment [1]; in the experiment on XIP peptide (Xip251-270)) were 0.54 (inactive) and 0.376, respectively. In addition, the z-score is -2.04 in experiment [2], -4.94 (inactive) in experiment [3], -0.0874 (inactive) in experiment [4] and -0.341 (inactive) in experiment [5].

Source of the values: PubChem BioAssay.
